The source of these data is PubChem BioAssay (EPA / NIEHS).

“And” between values parts separate entries of the source, which are not always exact repeats. Identical values can stand only once. Where a structure was tested more than once in an assay, its records may differ in their call. The source made the active and inactive calls. Rule for the calls: active = hit-call score of the fitted dose curve at least 0.9, where 1 is the maximum; inactive = score below 0.9.

Read-out in test [1]: Intercellular Adhesion Molecule 1 (ICAM1), ICAM1 (gene 3383)
The test is described as follows: BSK_BE3C_ICAM1: BioMAP Diversity Plus: BE3C Assay for Intercellular Adhesion Molecule 1 (ICAM1) Biomarker Activity (AID 2284278).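 For outcome: cell-surface ICAM-1 protein level quantified by ELISA.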 Conditions: primary human bronchial epithelial cells. An outline of the steps: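 ICAM-1 quantified by ELISA and fitted against DMSO baseline, 24 h post-dosing in BE3C cultures of primary human lung bronchial epithelial cells. Cytotoxicity checked in parallel cultures by total protein SRB staining.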

Read-out in test [2]: Interferon-inducible T-cell alpha chemoattractant (ITAC), CXCL11 (gene 6373)
Briefly: BSK_BE3C_ITAC: BioMAP Diversity Plus: BE3C Assay for Interferon-inducible T-cell alpha chemoattractant (ITAC) Biomarker Activity (AID 2284279). As to conditions: primary human bronchial epithelial cells. An outline of the steps:
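Steps: dose human bronchial epithelial cells with chemical; incubate 24 h; measure I-TAC by ELISA; fit endpoint in positive direction against DMSO control. Cytotoxicity was checked in parallel cultures by SRB staining at harvest.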

Read-out in test [3]: Interleukin-8 (IL8), CXCL8 (gene 3576)
Briefly: BSK_BE3C_IL8: BioMAP Diversity Plus: BE3C Assay for Interleukin-8 (IL8) Biomarker Activity (AID 2284280). As to conditions: primary human bronchial epithelial cells. An outline of the steps: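 Primary human bronchial epithelial cells (BE3C system) were exposed to test chemical for 24 h, and IL-8 levels were then measured by ELISA. Activity was fitted in the positive (gain-of-signal) direction against a DMSO negative-control baseline.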

Read-out in test [4]: Epidermal growth factor receptor (EGFR), EGFR (gene 1956)
Briefly: BSK_BE3C_EGFR: BioMAP Diversity Plus: BE3C Assay for Epidermal growth factor receptor (EGFR) Biomarker Activity (AID 2284281). Conditions: primary human bronchial epithelial cells. An outline of the steps:
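Human primary bronchial epithelial cells were exposed to compound for 24 h, and cell-surface EGFR was then quantified by ELISA. Activity was fitted in the positive direction against the DMSO vehicle baseline.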

Read-out in test [5]: KRT18 (gene 3875)
The test is described as follows: BSK_BE3C_Keratin818: BioMAP Diversity Plus: BE3C Assay for Keratin 818 Biomarker Activity (AID 2284282). Conditions: primary human bronchial epithelial cells. A digest of the protocol:
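ELISA readout of Keratin 8/18 in human primary bronchial epithelial cultures after 24 h chemical exposure, DMSO baseline. Parallel SRB staining (0.1%, TCA-fixed, 560 nm) served as cytotoxicity check.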

Read-out in test [6]: Matrix Metallopeptidase 9 (MMP9), MMP9 (gene 4318)
The test is described as follows: BSK_BE3C_MMP9: BioMAP Diversity Plus: BE3C Assay for Matrix Metallopeptidase 9 (MMP9) Biomarker Activity (AID 2284283). As to conditions: primary human bronchial epithelial cells. An outline of the steps: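 Human primary bronchial epithelial cells in the BE3C system were dosed with compound for 24 h. MMP-9 was measured by ELISA, and the positive-direction response was fitted relative to DMSO as baseline. Parallel SRB staining gauged cytotoxicity.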

Read-out in test [7]: Plasminogen activator inhibitor-1 (PAI1), SERPINE1 (gene 5054)
Briefly: BSK_CASM3C_PAI1: BioMAP Diversity Plus: CASM3C Assay for Plasminogen activator inhibitor-1 (PAI1) Biomarker Activity (AID 2284284).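 Note: PAI-1 protein level measured by ELISA 24 h after dosing.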 Conditions: primary human coronary artery smooth muscle cells.

Read-out in test [8]: Monocyte Chemoattractant Protein-1 (MCP1), CCL2 (gene 6347)
Briefly: BSK_hDFCGF_MCP1: BioMAP Diversity Plus: hDFCGF Assay for Monocyte Chemoattractant Protein-1 (MCP1) Biomarker Activity (AID 2284285). As to conditions: primary human foreskin fibroblasts. A digest of the protocol:
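MCP-1 ELISA readout was taken 24 hours after dosing primary human dermal fibroblasts in the hDFCGF system, with DMSO as baseline. Parallel sulforhodamine B staining of total protein tracked overt cytotoxicity.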

Read-out in test [9]: Matrix Metallopeptidase 9 (MMP9), MMP9 (gene 4318)
The test is described as follows: BSK_BF4T_MMP9: BioMAP Diversity Plus: BF4T Assay for Matrix Metallopeptidase 9 (MMP9) Biomarker Activity (AID 2284276). Conditions: primary human bronchial epithelial cells with fibroblasts. An outline of the steps:
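MMP-9 levels were measured by ELISA after 24 h exposure of bronchial epithelial cell/dermal fibroblast co-cultures, with DMSO as baseline. Parallel cultures were stained with 0.1% SRB after TCA fixation, read at 560 nm, to flag overt cytotoxicity.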

Read-out in test [10]: Interleukin-8 (IL8), CXCL8 (gene 3576)
The test is described as follows: BSK_IMphg_IL8: BioMAP Diversity Plus: IMphg Assay for Interleukin-8 (IL8) Biomarker Activity (AID 2284277). As to conditions: primary human endothelial cells with macrophages. An outline of the steps:
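IL-8 levels were measured by ELISA 24 h after dosing in primary human venular endothelial cell–macrophage cultures, referenced to DMSO; parallel SRB staining monitored overt cytotoxicity.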

Take `CCCCCCCCCCCC`: the AC50 – broadly, the concentration giving half of the maximal activity seen – is 7.01 µM (active) and 6.7 µM (active) in test [1]; 8.03 µM (active) and 6.71 µM (active) in test [2]; 9.52 µM (active) in test [3]; 5.07 µM (active) in test [4]; 5.09 µM (active) in test [5]; 9.27 µM (active) and 9.14 µM (active) in test [6]. Besides, the AC50 in test [8] was 11.1 µM (active) and 7.93 µM (active). In addition, the outcome in [3], in test [4], in test [5] and in test [7] was inactive.
With `O=P(O)(O)CCC(F)(F)C(F)(F)C(F)(F)C(F)(F)C(F)(F)C(F)(F)F`, the result in test [9], in test [10], in [1], in [2], in test [3] and in [4] was inactive. The result in [5], in test [6], in test [7] and in [8] was inactive.
Consider `O=C1NS(=O)(=O)c2ccccc21`, for which the outcome in test [1], in test [2], in test [3], in test [4], in [5] and in [6] was inactive. In addition, the result in test [7] and in test [8] was inactive.
As for `CN(Cc1cnc2nc(N)nc(N)c2n1)c1ccc(C(=O)N[C@@H](CCC(=O)O)C(=O)O)cc1`, the result in test [9], in [10], in [1], in [2], in test [3] and in test [4] was inactive. Also, the result in test [5], in [6], in [7] and in [8] was inactive. In test [8], the AC50 was 607 nM (active).
Turning to `OCC(F)(F)C(F)(F)C(F)(F)C(F)(F)C(F)(F)C(F)(F)C(F)(F)C(F)(F)C(F)(F)C(F)(F)C(F)(F)F`, the outcome in test [9], in [10], in test [1], in [2], in [3] and in test [4] was inactive. In addition, the result in [5], in test [7] and in [8] was inactive. Besides, the half-maximal activity concentration (AC50) was 0.216 µM (active) in test [10]; 0.224 µM (active) in [3]; 229 nM (active) and 222 nM (active) in [6].
For the molecule `O=C(CC(=O)C(F)(F)C(F)(F)C(F)(F)F)c1cccs1`, the concentration at half-maximal activity (AC50) in [9] was 28.8 µM (active) and 22.4 µM (active); in test [10] it was 22.4 µM (active); in test [1], 42.2 µM (active) and 35.1 µM (active); in test [2] it was 24.7 µM (active) and 24.1 µM (active); in [3], 48.2 µM (active) and 55.2 µM (active); in [4] it was 30 µM (active) and 20.5 µM (active). Also, the AC50 in [5] is 10.8 µM (active) and 14.7 µM (active); in test [6], 18.5 µM (active). Further, the outcome in [10], in test [7] and in test [8] was inactive.
`O=S(=O)(O)C(F)(F)C(F)(F)C(F)(F)C(F)(F)C(F)(F)C(F)(F)C(F)(F)C(F)(F)C(F)(F)C(F)(F)F`: the result in [9], in test [10], in [1], in test [2], in test [3] and in test [4] was inactive. Besides, the result in test [7] and in test [8] was inactive. The AC50 in test [10] was 12.2 µM (active); in test [2] it was 21.8 µM (active); in test [5] it was 21 µM (active) and 18 µM (active); in test [6], 9.67 µM (active) and 13.3 µM (active); in test [8], 10300 nM (active).
`C=CC(=O)OCCC(F)(F)C(F)(F)C(F)(F)C(F)(F)C(F)(F)C(F)(F)C(F)(F)C(F)(F)F`: the outcome in test [9], in test [10], in test [1], in [2], in test [3] and in test [4] was inactive. In addition, the outcome in test [5], in test [6], in [7] and in test [8] was inactive. Also, the AC50 in test [8] was 7290 nM (active).
Take `Oc1c(Cl)cc(Cl)cc1Sc1cc(Cl)cc(Cl)c1O`: the AC50 in [1] is 5.56 µM (active) and 6.58 µM (active); in test [2] it was 3.3 µM (active) and 3.57 µM (active); in [3] it was 11.7 µM (active) and 11.1 µM (active); in [4] it was 4.89 µM (active) and 4.9 µM (active); in test [5], 9.64 µM (active) and 7.03 µM (active); in test [6], 2.09 µM (active) and 1.25 µM (active). The AC50 was 18.3 µM (active) in test [7]; 2.54 µM (active) and 3.14 µM (active) in test [8]. Also, in test [7], the outcome was inactive.
`O=C(O)CCC(F)(F)C(F)(F)C(F)(F)C(F)(F)C(F)(F)F`: the outcome in [9], in test [10], in [1], in test [2], in [3] and in test [4] was inactive. In addition, the outcome in test [5], in test [6], in test [7] and in test [8] was inactive.
In the case of `CN(CCO)S(=O)(=O)C(F)(F)C(F)(F)C(F)(F)C(F)(F)C(F)(F)C(F)(F)C(F)(F)C(F)(F)F`, the result in [9], in test [10], in [1], in test [2], in [3] and in test [4] was inactive. In addition, the outcome in [5], in test [6], in test [7] and in test [8] was inactive. For the same molecule, the AC50 in test [8] is 74.2 nM (active).
As to `O=C(O)C(F)(F)OC(F)(F)C(F)(F)OC(F)(F)C(F)(F)OC(F)(F)C(F)(F)C(F)(F)C(F)(F)F`, the AC50 in test [9] was 11.2 µM (active) and 8.88 µM (active); in [10], 54.2 µM (active) and 7.06 µM (active); in test [1], 6.39 µM (active) and 5.8 µM (active); in [2], 5.77 µM (active) and 5.71 µM (active); in [3], 6.28 µM (active) and 6.03 µM (active); in test [5], 3.28 µM (active) and 2.7 µM (active). Moreover, the half-maximal activity concentration (AC50) is 5.94 µM (active) and 4.69 µM (active) in [6]; 8.5 µM (active) and 8.66 µM (active) in test [8]. Also, the outcome in [4] and in [7] was inactive.
Turning to `Oc1ccc(Cc2ccccc2O)cc1`, the outcome in test [1], in test [2], in test [3], in [4], in test [5] and in [6] was inactive. The outcome in test [7] and in [8] was inactive.
As for `O=P(O)(O)CCC(F)(F)C(F)(F)C(F)(F)C(F)(F)C(F)(F)C(F)(F)C(F)(F)C(F)(F)F`, the result in test [9], in test [10], in [1], in test [2], in test [3] and in [4] was inactive. The result in [5], in test [6], in test [7] and in test [8] was inactive. Also, in test [10], the half-maximal activity concentration (AC50) is 40.1 µM (active).
On to `O=C(O)CCC(F)(F)C(F)(F)C(F)(F)C(F)(F)C(F)(F)C(F)(F)F`, for which the result in test [9], in test [1], in [2], in test [3], in test [4] and in [5] was inactive. Further, the outcome in [6], in test [7] and in [8] was inactive. Moreover, the half-maximal activity concentration (AC50) in [10] was 14.2 µM (active) and 23 µM (active) and 17.1 µM (active).
